An excerpt weighted towards active compounds, which were near 28% of everything screened.
hDAT+cocaine = human DAT dopamine uptake with cocaine, either direction; Q01959; LLC-PK1 hDAT cells, [14C]-dopamine uptake with cocaine IC80; actives deviate in either direction; B-score at 10 µM; 110,000 tested, 1.3% active; AID 449768;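 active = Z score or B-score, a plate-position-corrected score, falls beyond the plate's 99.7% confidence bounds, in either direction; inactive = both scores lie inside the 99.7% bounds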
CYP2C9 activ = activators of human CYP2C9 | P11712 | recombinant CYP2C9, luciferin-H conversion, luminescence; active compounds read high; factor 1 = untreated enzyme, 0 = blocked | activation factor at 5 µM | 96,000 tested, 1.4% active;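 active = activation factor of 2 or more for CYP2C9 at a 5 µM dose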
D1 mod = allosterically modulates the human D1 dopamine receptor | HEK293 D1, CRE-luciferase, dopamine EC30 potentiation; actives deviate in either direction | B-score at 10 µM | 58,000 tested, 5.9% active | AID 641;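 active = luminescence count or its row- and column-corrected plate score outside the 99.7% band of the plate's sample wells, on either side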
Target sequence (P21728 whole entry, looked up): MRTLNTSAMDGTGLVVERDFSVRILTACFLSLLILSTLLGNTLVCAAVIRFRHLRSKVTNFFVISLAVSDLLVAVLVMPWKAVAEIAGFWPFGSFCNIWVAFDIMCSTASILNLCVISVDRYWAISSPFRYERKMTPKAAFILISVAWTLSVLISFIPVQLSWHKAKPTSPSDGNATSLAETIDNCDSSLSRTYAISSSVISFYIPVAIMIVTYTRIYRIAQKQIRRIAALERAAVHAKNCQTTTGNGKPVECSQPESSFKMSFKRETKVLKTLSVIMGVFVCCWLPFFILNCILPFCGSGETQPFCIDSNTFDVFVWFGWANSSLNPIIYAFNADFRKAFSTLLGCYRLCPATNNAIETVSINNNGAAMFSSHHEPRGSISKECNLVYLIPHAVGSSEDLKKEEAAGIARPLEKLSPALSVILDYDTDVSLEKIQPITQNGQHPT
CYP2C19 inhib = inhibitors of human CYP2C19 | P33261 | 96,000 tested, 21% active | AID 778 | inhibition, % at 5 µM | CYP2C19 Supersomes, luciferin-H EGE luminescence, 30 min;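 active = CYP2C19 inhibition above a set limit at 5 µM in the primary screen, cut at about 50% in these data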
CYP2C9 inhib = blocks human cytochrome P450 2C9; P11712; 96,000 tested, 20% active; CYP2C9 Supersomes, luciferin-H conversion, luminescence; inhibition, % at 5 µM;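 active = blocking of liver enzyme CYP2C9 beyond about 50% at 5 µM, limit read from the data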
CYP2C19 act = activators of human cytochrome P450 2C19 | activation factor at 5 µM | recombinant CYP2C19, luciferin-H EGE luminescence; active compounds read high; 0 = fully inhibited enzyme, 1 = untreated enzyme | 96,000 tested, under 10 active;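 active = activation factor of at least 2 at 5 µM in the primary screen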
D1 mod confirm = D1 receptor (human) allosteric modulation, confirmed. luminescence at 10 µM. 2,200 tested, 88% active. shares compounds with D1 mod. HEK293 D1 CRE-luciferase, dopamine EC30 potentiation; active compounds read high;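 active = luminescence in either of two replicates above the same-plate mean plus 3 SD of the low-dose dopamine control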
D1 ag no DA = activates D1 CRE-luciferase signal without dopamine present; shares compounds with D1 mod; HEK293 D1 CRE-luciferase, luminescence, no dopamine; active compounds read high; luminescence at 10 µM; 1,900 tested, 0.8% active; AID 646; in the data active = luminescence above about 3900
Isoprot counter = alters isoproterenol CRE-luciferase response in HEK293 cells; shares compounds with D1 mod; HEK293 D1 CRE-luciferase, isoproterenol EC30 counter-screen; calls only at 10 µM; 2,200 tested, 63% active; AID 647;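 active = luminescence in either replicate above plate mean of wells with a partly effective reference agonist dose plus 3 SD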;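 also: isoproterenol raises cAMP through native beta-adrenoceptor Gs so signal bypasses D1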
Hits are given with their value; i = inactive; nt = no result shown; + = active, no number.

SMILES	hDAT+cocaine	CYP2C9 activ	D1 mod	CYP2C19 inhib	CYP2C9 inhib	CYP2C19 act	D1 mod confirm	D1 ag no DA	Isoprot counter
CSc1nc(N2CCOCC2)c2ccccc2n1	i	i	9.4	i	i	i	16028	nt	+
COc1ccccc1OCCNc1nc2c(c(=O)n(C)c(=O)n2C)n1C	i	nt	nt	nt	nt	nt	nt	nt	nt
CCOC(=O)CCc1cnccc1-c1cccc(OC)c1O	i	nt	nt	nt	nt	nt	nt	nt	nt
COc1ccc(-c2nnc(SCC(=O)N3CCCc4ccccc43)o2)cc1OC	i	nt	15.6	nt	nt	nt	19988	i	+
C1CCC(n2nnnc2CN2CCN(C3CCCC3)CC2)CC1	i	i	i	i	i	i	nt	nt	nt
CSc1ncc(Cl)c(C(=O)NCc2ccc3c(c2)OCO3)n1	i	i	12	i	i	i	16252	i	+
CCCc1[nH]nc2c1C(c1cc(OC)ccc1F)C(C#N)=C(N)O2 (stereo unspecified)	i	i	8.18	81.0	88.5	i	9940	nt	+
OC(CNC1CCCCC1)CN1CCN(CC(O)CNC2CCCCC2)CC1 (stereo unspecified)	nt	i	i	i	i	i	nt	nt	nt
CCOC(=O)C(NC(=O)c1ccccc1)(Nc1nnc(C)s1)C(F)(F)F (stereo unspecified)	i	nt	nt	nt	nt	nt	nt	nt	nt
CCOC(=O)C1CCCN(C(=O)c2cc(Nc3ccc(OC)c(OC)c3)nc3ccccc23)C1 (stereo unspecified)	i	i	4	i	75	i	12712	i	+
O=C1c2ccccc2-c2onc3ccc(NCCCn4ccnc4)c1c23	i	i	3.9	92	97	i	11264	i	i
COc1ccc(-c2nnc(SCC#CCO)o2)cc1OC	i	i	15.5	i	i	i	16500	i	+
C=CCNC(=O)c1onc(CSc2ccc(Cl)cc2)c1C(=O)NCC=C	i	nt	nt	nt	nt	nt	nt	nt	nt
COc1ccc(-c2ccc(=O)n(CC(=O)NCc3ccco3)n2)cc1	i	i	i	i	i	i	nt	nt	nt
CCc1ccc2[nH]c(=O)c(CN(Cc3nnnn3C3CCCC3)C3CCCCC3)cc2c1	i	i	2.5	76	82	i	8428	i	i
CCN(CC)C(=O)C(=O)c1cccn1-c1ccccc1C#N	i	i	nt	i	i	i	nt	nt	nt
CN1C(=O)N(c2ccccc2)C(Nc2nncs2)C1(C)C (stereo unspecified)	nt	i	nt	i	i	i	nt	nt	nt
N#Cc1nc(-c2ccccc2F)oc1N1CCCC1	i	2.3	6.4	50	i	i	11832	i	+
Cc1nc2ccccc2n1CCC(=O)Nc1cccc(F)c1	i	i	i	i	i	i	nt	nt	nt
CN1CCc2c(sc3c2c(=O)n(-c2ccccc2)c2nnc(SCc4ccccc4)n32)C1	i	i	nt	i	i	i	nt	nt	nt
COc1ccc(-c2c(NC(=O)C(C)C)n(C)c3ccccc3c2=O)cc1	i	i	nt	i	i	i	nt	nt	nt
Cc1cccc(-c2cc3nc4c(c(N5CCC6(CC5)OCCO6)n3n2)CCCC4)c1	nt	nt	i	nt	nt	nt	nt	nt	nt
CC(C)(C)NC(=O)C12CCC(C)(c3nc4ccccc4nc31)C2(C)C (stereo unspecified)	i	i	nt	i	i	i	nt	nt	nt
O=C(CSc1nc2c(cnn2-c2ccccc2)c(=O)[nH]1)N1CCOCC1	i	i	i	i	i	i	nt	nt	nt
CSc1nnc2c3cc(C)ccc3n(Cc3ccccc3)c2n1	i	i	8.9	i	i	i	14436	i	+
N#Cc1cnn(Cc2ccccc2)c1/N=C/N1CCOCC1	i	i	5.48	i	i	i	8140	i	i
CCOC(=O)c1oc2ccccc2c1NC(=O)c1ccccc1OC	i	i	4.5	i	i	i	11400	i	+
CC1(C)C(c2cccs2)=NC(c2ccccc2)N1O (stereo unspecified)	i	i	3.6	i	i	i	9348	nt	+
Clc1ccc2nc(C3CCN(Cc4nnnn4C4CCCCC4)CC3)[nH]c2c1	i	nt	nt	nt	nt	nt	nt	nt	nt
COc1ccc2nc(NC(=O)CCc3nc(-c4ccccc4F)no3)sc2c1	i	i	8.3	i	i	i	i	i	i

Screening results: PubChem, several laboratories
